# High-throughput results as filed in PubChem.
# Rows were chosen to be rich in hits. Some 1.8% of all compounds tested hit in one or more screens of this group.
# Vc quorum ag – inducers of Vibrio cholerae quorum light production without autoinducers | 0.16% of 350,000 active | V. cholerae BH1578 lux reporter, luminescence, 6 h | AID 588436 | activation, % at 18.7 µM; in the data active means activation mostly above about 9.7%, no sharp cut-off
# CCHF vOTU inh-1 – blocks the CCHF virus ovarian tumor domain protease | AID 651958 | 0.55% of 370,000 active | CCHFV vOTU protease, Pep-AMC fluorescence | inhibition, % at 11.5 µM; further: 0% = vehicle wells with enzyme and 100% = no enzyme wells
# Yp Topo-I inh – inhibitors of Yersinia pestis topoisomerase I | Y. pestis Topo-I cleavage product accumulation, plate reader | activity, % at 10 µM | 0.064% of 360,000 active | AID 504884; in the data active means activity above about 50%, passing the limit was not always enough
# MazEF act – MazEF (E. coli) toxin RNase activation. P0AE70. FAM/BHQ RNA-DNA oligo cleavage fluorescence, 5 h. activation, % at 20 µM. 0.32% of 350,000 active. AID 504720; in the data active means activation above about 50%
# Target sequence (P0AE70 whole entry, looked up): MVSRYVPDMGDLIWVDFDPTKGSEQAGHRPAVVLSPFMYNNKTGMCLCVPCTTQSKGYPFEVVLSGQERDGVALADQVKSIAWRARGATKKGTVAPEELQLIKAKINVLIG
# PrPC TRFRET – inhibitors of human cell surface prion protein PrPC; P04156; TR-FRET read-out; inhibition, % at 13.8 µM; 0.43% of 370,000 active; in the data active means inhibition above about 24%; further: 0% = median of the test wells and 100% = reference compound wells
# VHR inh abs – DUSP3 (human) phosphatase inhibition; P51452; recombinant VHR phosphatase, pNPP absorbance; inhibition, % at 13.3 µM; 0.52% of 290,000 active; AID 1654; in the data active means inhibition above about 50%
# Target sequence (P51452 whole entry, looked up): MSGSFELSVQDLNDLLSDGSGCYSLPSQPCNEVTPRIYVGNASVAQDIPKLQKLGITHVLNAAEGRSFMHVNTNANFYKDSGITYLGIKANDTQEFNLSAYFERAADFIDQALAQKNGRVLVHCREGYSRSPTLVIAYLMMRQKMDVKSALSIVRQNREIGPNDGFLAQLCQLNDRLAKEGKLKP
# CCHF vOTU inh-2 – CCHFV vOTU protease inhibition, confirmation; shares compounds with CCHF vOTU inh-1; Recombinant CCHFV vOTU, Pep-AMC fluorescence; inhibition, % at 11.5 µM; 17% of 1,900 active
# Active calls of the source: *; i = inactive; . = no result shown. Unless noted, no stated cut-off is given here; in the data, active means inhibition above about 30%; inactive means the rest.
SMILES,Vc quorum ag,CCHF vOTU inh-1,Yp Topo-I inh,MazEF act,PrPC TRFRET,VHR inh abs,CCHF vOTU inh-2
COc1ccccc1CCn1cnc(-c2ccccc2)c1CC(C)C,.,45.1*,.,.,17.7,.,18.2
CC(=O)N(C1=C(N2CCOCC2)C(=O)c2ccccc2C1=O)c1ccc(C(=O)O)cc1,0.9,52.2*,-19.0,-2.6,-40.6,-4.9,36.3*
COc1cccc(C(C(=O)NC2CCCC2)N2CCN(c3cc(C)ccc3C)CC2)c1OC (centres undefined),.,30.3*,.,.,1.6,.,-4.9
CCCCC[C@@H]1C=C(C(=O)O)[C@H](c2ccc(Cl)cc2)N1S(=O)(=O)c1ccc(C)cc1,i,31.8*,27.0,-10.1,6.5,.,2.7
Cn1c2ccc(Cl)cc2c2nc3ccccc3nc21,-0.2,9.0,6.2,-5.4,-4.3,12.4,.
CC[C@H](CCCc1ccccc1OC)CCS(=O)(=O)N(C)C,.,7.8,.,.,-2.9,.,.
CN(C)c1ccc(-c2[nH][nH]c(=O)c2NC(=O)c2ccc3ccccc3n2)cc1,.,105.2*,.,.,-4.4,.,-10.7
O[C@H](COc1ccc(Cl)cc1)CN1CCC(C(O)(c2ccccc2)c2ccccc2)CC1,.,-0.6,.,.,-6.9,.,.
Nc1c(C(=O)O)sc2nc3c(cc12)CCCC3,-0.6,5.9,6.3,12.1,-5.0,25.0,.
CC(C)CCCCCCCCc1cccc(O)c1C(=O)O,.,42.9*,.,.,-0.2,.,25.2
COc1ccc(C2NC(=O)NC(C)=C2C(=O)OC2CCCCC2)cc1 (centres undefined),-0.8,42.2*,14.2,-0.8,-10.5,.,-3.6
Cc1cccc(Oc2cc(NC(=O)Cn3cnc([N+](=O)[O-])n3)cc([N+](=O)[O-])c2)c1,-0.4,32.6*,-24.5,-2.6,-15.1,1.2,-2.9
Cc1ccc(C)c(NC(=O)CCN2C(=O)c3ccccc3C2=O)c1,-1.9,0.0,3.0,2.5,8.7,23.3,.
Cc1cc(C(F)(F)F)nc(SCc2ccc(C(=O)O)o2)n1,5.0,40.9*,-4.0,4.9,-2.1,24.9,-10.4
COCCCNC(=O)CSc1nnc(-c2cccnc2)n1C1CCCCC1,.,-6.0,.,.,4.2,.,.
COC(=O)c1c(NC(=O)c2ccco2)sc(C(=O)N(C)C)c1C,-1.7,32.5*,-2.0,2.8,4.4,13.2,8.2
CC1CCN(C(=O)c2ccc(CNS(=O)(=O)c3ccc(C(C)(C)C)cc3)cc2)CC1,i,32.6*,47.3,1.7,7.2,.,-1.7
O=C(NCCCn1ccnc1)c1noc2c1CCCC2,i,-9.4,-8.0,1.6,-6.1,7.1,.
CC1=C(C(N)=O)C(c2ccccc2)n2nc(-c3ccncc3)nc2N1 (centres undefined),-1.5,-6.2,-9.4,7.4,-3.5,23.7,.
CCn1c(Cc2cccs2)nnc1SCC(=O)c1ccc(Cl)cc1,.,14.8,.,.,11.9,.,.
CCOC(=O)C1=C(COC(=O)c2ccc([N+](=O)[O-])s2)NC(=O)NC1C (centres undefined),-4.2,99.9*,-2.0,3.1,-41.4,.,75.7*
Cn1ccnc1CN1CCC[C@]2(CC[C@H](CCC#N)O2)C1,.,2.0,.,.,4.9,.,.
CCCC(=O)NC1=C(Cl)C(=O)c2ccccc2C1=O,i,92.7*,-7.0,5.9,9.6,.,82.6*
Cc1ccc(NC(=S)NC(=O)c2sc3ccccc3c2Cl)c(C(=O)O)c1,.,.,.,.,.,12.1,.
COC(=O)/C=C1\OCc2cc(OC)c(OC)cc21,.,36.9*,.,.,-3.3,.,1.4
SMILES,Vc quorum ag,CCHF vOTU inh-1,Yp Topo-I inh,MazEF act,PrPC TRFRET,VHR inh abs,CCHF vOTU inh-2
CC(=O)N1CCc2cc(S(=O)(=O)NC(C(=O)Nc3ccc4c(c3)OCCO4)C(C)C)ccc21 (centres undefined),-0.3,29.8*,1.9,10.2,-5.3,10.9,-6.8
COc1ccc(/C=C2\C(=O)NC(=O)c3ccccc32)cc1OC,-1.0,108.1*,6.4,8.1,-9.9,.,103.4*
CCOC(=O)[C@@]12CCCC3=C1N(CCC3)C(=O)[C@H]2CC(=O)NCCCN1CCCC1=O,.,-10.9,.,.,-6.7,.,.
CCCCCN(C(=O)CCc1cn(CCCCC)c2ccccc12)c1ccc(Oc2cccnc2)cc1,.,10.9,.,.,9.4,.,.
CN(C(=O)COC(=O)C1COc2ccccc2O1)C1(C#N)CCCCC1 (centres undefined),3.0,-9.4,-2.9,4.9,0.8,.,.
COc1cc(OC)c(C2CC(=O)N3CN(C)CSC3=C2C#N)cc1OC (centres undefined),-0.6,5.8,0.1,-10.1,-4.5,8.7,.
c1cc2c3c(cccc3c1)NC1(CCCC1)N2,-7.1,28.4,-9.2,0.9,1.3,.,.
CCOc1ccc(CCNC(=O)c2cc(C)nc3ccccc23)cc1OCC,-5.9,-6.7,9.9,-1.5,0.7,22.1,.
CCOc1cc(C(=O)Nc2ccc(S(=O)(=O)Nc3nnc(CC)s3)cc2)cc(OCC)c1OCC,i,38.5*,2.7,-0.5,8.9,-16.2,-0.1
O=c1oc2ccccc2c(Nc2cc3ccccc3cc2O)c1[N+](=O)[O-],-0.5,30.0*,4.0,-2.8,2.2,-7.4,-9.6
CCOc1ccc(-n2c(COc3ccc(C)cc3)nnc2SCC(=O)c2ccc3ccccc3c2)cc1,.,9.0,.,.,1.9,.,.
Cc1nc(-[n+]2nc(-c3ccncc3)nn2-c2ccccc2)sc1C,.,43.9*,.,.,-2.9,.,-3.7
CCCCCc1c(-c2ccc(Cl)cc2)ncn1CCc1ccccc1OC,.,37.1*,.,.,11.2,.,8.3
CN(CCc1ccccn1)C(=O)c1ccc2c(c1)ncn2C1CCCCC1,.,-6.9,.,.,3.5,.,.
CC(C)(C)OC(=O)NCc1cc(F)ccc1/C=C/S(=O)(=O)NC1CCCC1,.,22.8,.,.,7.7,.,.
O=C(NC(=O)c1cccc(F)c1)Nc1nc(-c2ccc(F)cc2)cc(C(F)(F)F)n1,-0.1,9.5,6.2,21.2,5.0,9.3,.
CCOc1ccc2c(c1)C(C)=CC(C)(C)N2C(=O)Nc1ccccc1F,-0.3,71.1*,6.9,9.4,1.5,-6.9,-100.4
Cc1cc(C)c(C)c(OCC(=O)NCC2CCCO2)c1 (centres undefined),-0.2,33.1*,8.9,-2.3,2.5,-14.8,-13.7
CCCCCCCCN1C(=O)[C@@H](CC(=O)NCCCCc2ccccc2)C[C@@]2(C(=O)OC)C1=C[C@H](COCc1ccccc1)O[C@@H]2C,.,23.0,.,.,6.3,.,.
COC(=O)c1cc2c(c3c4cc(C)ccc4n(S(=O)(=O)c4ccc(C)cc4)c13)C(=O)N(Cc1ccccc1)C2,.,-8.0,.,.,1.1,.,.
CC12CCC(C(=NO)C1=O)C2(C)C (centres undefined),-4.3,35.6*,7.2,5.2,1.6,.,-17.1
CCOc1ccc(NC(=O)Nc2ccc3nsnc3c2)cc1,i,13.5,-2.7,5.7,-15.4,19.1,.
COc1ccccc1C(=O)Nc1ccc(NC(=O)C2CCCCC2)nc1,-0.6,39.4*,-2.0,3.6,8.8,21.1,-20.6
